# In the library only some 19% were active in any assay of this set; here they are far more common.
# DT40 TDP1 no CPT – qHTS for Inhibitors of human tyrosyl-DNA phosphodiesterase 1 (TDP1): qHTS in cells in absence of CPT; Potency, µM (doses to about 46.2 µM), for the others: top-dose activity change, negative = growth inhibition, usual class: inhibitors; AID 686978, 2013; DT40 Tdp1-/- hTDP1 cells, no CPT, ATP luminescence, 48 h; 420,000 tested, 15% active; also: potency is read from the fitted curve at half-maximal effect; nearly all actives have a fitted effect of over 55% in size
#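 Luminescent ATP content (CellTiter-Glo) served as the growth readout. Knockout chicken DT40 cells expressing human TDP1 were exposed to compounds without camptothecin for a minimum 48 hr at 37 °C.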
# TDP1 cell CPT – DT40-hTDP1 cell growth loss with CPT | Potency, µM (top dose mostly 46.2 µM), without a hit: at the highest dose activity change, negative = growth inhibition, most hits filed as inhibitors | chicken DT40 Tdp1-/-;hTDP1 cells + 20 nM CPT, ATP luminescence, 48 h | AID 686979 | 420,000 tested, 12% active; also: potency is read from the fitted curve at half-maximal effect; nearly all actives have a fitted effect of over 55% in size
#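 Chicken DT40 Tdp1-/- cells complemented with human TDP1, 400 cells/well, exposed to compounds plus 20 nM camptothecin for at least 48 h at 37 C; viability read as ATP content by CellTiter-Glo luminescence.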
# HT1080NT lethal – kills 2HG-producing HT-1080-NT fibrosarcoma cells. HT-1080-NT fibrosarcoma viability, CellTiter-Glo ATP luminescence, 48 h. Potency, µM (highest dose often 46.1 µM), for the others: at the top dose activity, negative = less viability, usual class: cytotoxic. 360,000 tested, 1.6% active. AID 686970;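 also: NT is the 2HG producing partner of a matched IDH1 knockdown line; potency is read from the fitted curve at half-maximal effect; 0% = DMSO-treated cells and -100% = media-only wells without cells; nearly all actives have a fitted effect of over 55% in size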
#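 HT-1080-NT; 750 cells/well; 5% FBS RPMI; 48 h compound, 37 degrees C; CellTiter-Glo luminescence; curve fitting and curve-class assignment.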
# IL-1B inflam inh – blocks inflammasome-driven IL-1 beta release; 360,000 tested, 4.7% active; activity change, % at 57.5 µM; THP-1 LPS/ATP IL-1B secretion, AlphaLISA, 16 h; hits give low values; in the data active = activity change below about -50%; inconclusive = mostly about -30% to -49%
#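 THP-1 cells pretreated 1 hr with compounds (up to 57.5 uM final), then stimulated with LPS (250 ng/mL final) plus ATP (1.25 mM final); secreted IL-1B measured by AlphaLISA after 16 hr, decreased signal indicating inhibition.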
# HT1080 IDH1KD tx – toxicity to HT-1080 IDH1 knockdown cells (counter line); HT-1080 IDH1 knockdown viability, ATP luminescence, 48 h; Potency, µM (series often up to 46.1 µM), without a hit: at the top dose activity, negative = toxicity, actives largely listed as cytotoxic; 360,000 tested, 2% active;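 also: potency is read from the fitted curve at half-maximal effect; 0% = DMSO wells and -100% = cell-free medium wells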
#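 CellTiter-Glo luminescence after 48 h compound exposure at 37 degrees C of IDH1-knockdown HT-1080 cells in 5% FBS RPMI. %Activity scaled between DMSO wells and cell-free media wells, with curves fitted and assigned curve classes.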
# Active calls of the source: *; i = inactive; ? = inconclusive; / = no result shown; [ ] = another dose, or the depositor's remark. Unless noted, calls follow the shape of the dose curve; as a rule, active = well fitted curve in the direction sought with a large enough effect; inconclusive = small, poorly fitted or top-dose-only effect, or another doubt; inactive = no such curve, though single readings can be large; an effect the other way counts as inactive or inconclusive. Unless noted, % is scaled to controls: 0 for no effect and ±100 for the full control effect.
SMILES,DT40 TDP1 no CPT,TDP1 cell CPT,HT1080NT lethal,IL-1B inflam inh,HT1080 IDH1KD tx
Cc1[nH]c2ccccc2c1C(c1ccncc1)N1CCC(C)CC1 (stereo not given),18µM*,?,-19%,-1,-14%
CCOc1cc(C(=O)N(CC)CC(=O)Nc2ccc3c(c2)OCCO3)ccc1OC,-2%,-12%,1%,27,-2%
O=C(CCNC(=O)Cn1ccc2ccccc2c1=O)NCc1ccccn1,-4%,17%,1%,0,0%
CC(C)CN1C(=O)C(=O)N(CC(=O)c2ccc3c(c2)OCO3)C1=O,-14%,27%,10%,-6,10%
COc1ccccc1-c1nnc(SCC(=O)Nc2cccnc2Cl)n1C,-15%,-13%,?,9,0%
O=C(/C=C/c1cn(-c2ccccc2)nc1-c1ccccc1)Nc1ccc(C(=O)O)cc1,?,?,?,-2,23µM*
Cc1ccc(-c2csc3nc[nH]c(=S)c23)cc1C,21µM*,7.3µM*,?,-16,21µM*
Cn1c(SCC(=O)Nc2ccccc2)nc2ccccc2c1=O,?,2.9µM*,-18%,?,-17%
COc1cc(COc2cc(N)c(Cl)cc2C(=O)CCC2CCN(CCNS(C)(=O)=O)CC2)cc(OC)c1,16µM*,27µM*,/,/,/
O=C(Nc1nc2c(s1)CCCC2)c1cccs1,21µM*,?,?,-8,?
COc1ccccc1/C=N/NC(=O)C(=O)NCc1cccnc1,-1%,20%,19%,17,14%
CCOc1ccc(NC(=O)CCC(=O)NNS(=O)(=O)c2ccccc2[N+](=O)[O-])cc1,-11%,4%,10%,2,0%
Nc1cccc(-c2nc3cc(S(=O)(=O)c4ccc5oc(-c6cccc(N)c6)nc5c4)ccc3o2)c1,?,8.2µM*,?,-1,?
CCCCCOc1ccc(C(=O)NCC(=O)NCC(=O)OCC)cc1,21µM*,18µM*,?,31,?
CCCCn1nc(C(=O)Nc2ccccc2N2CCCC2)c2ccccc2c1=O,?,?,2%,-9,-1%
C#Cc1cccc(Nc2ncnc3cc(OCCOC)c(OCCOC)cc23)c1,13µM*,?,/,/,/
CCCCC[C@@H](C)N1C[C@H](COCc2ccccc2)Oc2cc(N3CC[C@H](N(C)C)C3)ccc2S1(=O)=O,18µM*,?,21µM*,-82*,15µM*
CN(C)S(=O)(=O)Oc1cccc(C(=O)Nc2ccc([N+](=O)[O-])cc2)c1,8.2µM*,?,-22%,8,?
CCN1CCN(Cc2c(O)ccc3c(C)cc(=O)oc23)CC1,-26%,-8%,4%,-1,3%
Cc1cc(C)c2nc(Cl)c(CN(Cc3ccco3)C(=O)Nc3ccccc3C)cc2c1,4.6µM*,5.2µM*,5µM*,65,5.6µM*
CCOC(=O)[C@]12CCC=C1N(Cc1ccc(Cl)cc1Cl)C(=O)[C@H](CC(=O)NCc1cccs1)C2,21µM*,?,?,-61*,?
Nc1nc(SCC(=O)c2ccc(Cl)cc2)c2ncn(C3OC(CO)C(O)C3O)c2n1 (stereo not given),?,-15%,3%,10,3%
CC(C)[C@H]1COCCS(=O)(=O)N1Cc1ccccc1-c1cccc2c1oc1ccccc12,18µM*,?,-1%,22,-2%
CC(C)(C)c1[nH]nc2c1C(Cc1ccccc1)C(C#N)=C(N)O2 (stereo not given),?,?,21%,31,16%
Cc1ccccc1N1C(N)=NC(N)=NC1(C)C,?,-2%,9%,-17,13%
SMILES,DT40 TDP1 no CPT,TDP1 cell CPT,HT1080NT lethal,IL-1B inflam inh,HT1080 IDH1KD tx
COc1ccc(OC)c(C(=O)c2c(C)oc3cc(Br)c(O)c(CN(C)C)c23)c1,21µM*,?,-24%,-6,-18%
COc1ccc(C(=O)NCCN2CCC(n3c(=O)[nH]c4ccccc43)CC2)cc1F,-28%,-25%,-8%,/,0%
CCCCc1nn(-c2cc(Cl)ccc2OC)c2c1C(=O)CC(C)(C)C2,21µM*,12µM*,12%,-6,6%
Cc1cccc(N2CCN(C(c3cccs3)c3nnnn3C(C)(C)C)CC2)c1C (stereo not given),22µM*,18µM*,11%,-3,-26%
CC(C)(C)c1ccc(CC(=O)N2CCC2(C)C(=O)NS(=O)(=O)c2cccc(F)c2)cc1 (stereo not given),13%,-12%,3%,35,-4%
CCc1cccc(NC(=O)CCc2nc3sc4c(c3c(=O)[nH]2)CCCC4)c1,10µM*,8.2µM*,18%,18,7%
O=C(CSc1nc2c([nH]c3ccccc32)c(=O)n1-c1cccc(Cl)c1)N1CCCC1,0%,9%,/,/,/
CC(C)c1ccc(NC(=O)c2ccc3c(c2)CCCN3S(C)(=O)=O)cc1,4.1µM*,6.5µM*,/,/,/
O=C(Nc1ccc(F)cc1Cl)c1ccc2c(=O)n3c(nc2c1)CCC3,?,1%,-4%,-8,-4%
O=C(Cn1nnc(-c2ccc(C(F)(F)F)cc2)n1)NCCc1ccccc1,?,-27%,/,/,/
CCc1cc(OCCCCNCc2ccccc2)ccc1Cl,18µM*,21µM*,23µM*,-102*,?
Cc1cccc(-n2ncc3c(N(C)Cc4ccccc4)ncnc32)c1,?,?,-6%,-13,-20%
NCCCn1c(C(=O)c2cc(Cl)c(N)c(Cl)c2)c2ccc(C(F)(F)F)cc2[n+]1[O-],18µM*,?,-6%,?,-16%
O=C(CSc1ncnc2c1cnn2-c1cccc(Cl)c1)NCC1CCCO1 (stereo not given),15µM*,?,9%,-17,21%
CCc1ccc(S(=O)(=O)NCc2csc(-c3ccccc3)n2)s1,?,?,-10%,14,0%
CCN(Cc1cc(OC)c(OC)c(OC)c1)C(=S)Nc1cccc(SC)c1,23µM*,?,-20%,40,-22%
CCOC(=O)C1(CCOc2ccccc2)CCN(Cc2cc(OC)c3c(c2)OCO3)CC1,12µM*,21µM*,18µM*,-61*,18µM*
CCOc1ccc(/C=C/c2ccc3ccccc3[n+]2C)cc1OCC,2µM*,4µM*,/,/,/
Cc1ccc(NC2CCCN(C(=O)c3ccoc3C)C2)cc1C (stereo not given),?,-3%,9%,-1,10%

# High-throughput results: PubChem BioAssay, National Center for Advancing Translational Sciences (NCATS)
